# Laboratory results as given in PubChem BioAssay (NCI).
# About 83,000 compounds went through this panel and 20% of them were active in at least one assay; those are over-represented in the sample as a whole.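 Assay: single dose, 48 h. Readout: percent growth (0 = no net growth; negative = cell death). Active: <10.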 A number with no mark means an inactive call. Active and inactive are the calls of the source.
# System: OVCAR-5 ovarian
# Experiment: NCI-60 one-dose screen, 48 h (100 = growth as untreated, 0 = no growth, -100 = all killed)
# Settings: 10 µM
# Procedure: Growth inhibition of the OVCAR-5 human tumor cell line is measured as a screen for anti-cancer activity. Cells are grown in 96 well plates and exposed to the test compound for 48 hours. Compounds are tested at a single concentration, which is 10^-5 M for most compounds. The reported endpoint is percent growth (GI% or GIPRCNT), where numbers from 0 - 100% represent growth inhibition, and numbers from -100% - 0 represent cell death. For example, a value of 40 represents 60% growth inhibition. A value of 0 means no net growth occurred over the course of the experiment. A value of -40 indicates 40% of cells at the beginning of the experiment died by the end of the experiment. A value of -100 means all cells are dead at the end of the experiment.
# NCI-60 Human Tumor Cell Lines Screen was performed using the standard one-dose NCI protocol, which is described in more detail at https://dtp.cancer.gov/discovery_development/nci-60/default.htm.
# Compounds with GIPRCNT values below 10 were considered active. Activity score was based on GIPRCNT using the following formula: […]
# Score is 0 for GIPRCNT values of 100 or above, 50 for GIPRCNT values of 0, and 100 for GIPRCNT values of -100.
row,Structure (SMILES),growth
1,COc1cc(C2=Nc3c/c(=C\c4c(O)[nH]c5ccc(Cl)cc45)ccc3=N2)cc(OC)c1OC,79.6%
2,O=[N+]([O-])c1ccc(-c2nc(Cl)c3c(n2)CCCC3)o1,103%
3,O=[N+]([O-])c1ccc2c(c1)Cc1cc(I)ccc1-2,97%
4,C#CCNCCN1C(=O)c2ccc3c4c(ccc(c24)C1=O)C(=O)N(CCNCC#C)C3=O,68.2%
5,CC(=O)c1ccc(NCn2nc(-c3ccc(Cl)cc3)oc2=S)cc1,85.2%
6,CCOC(=O)c1c(C)n(-c2ccc(Cl)cc2)c2ccc(OC(=O)/C=C/c3ccccc3)cc12,108%
7,CCC(O)c1ccc(Br)cc1NC(=O)c1cccc(Cl)c1 (stereo not given),50.4%
8,CC(C)/C=N/NC(N)=S,78.7%
9,COc1ccc(C(=O)n2nc(CC(=O)NCc3ccccc3)nc2N)cc1,113%
10,COc1ccc(-c2nnc(COc3ccc(NC(=O)Nc4cccc(C(F)(F)F)c4)cc3F)o2)cc1,82.5%
11,COc1ccc(C2C=C(c3ccc(OC)c(OC)c3)N=C3SC=CN32)c(Br)c1 (stereo not given),102%
12,COc1ccc(-c2nnc(COc3ccc(NC(=O)Nc4ccccc4)cc3F)o2)cc1,114%
13,CC(C)C[C@H](NC(=O)Cn1ccc2ccccc2c1=O)B(O)O,76.9%
14,N#CC1C=Cc2c(ccc3ccccc23)N1C(=O)c1ccccc1 (stereo not given),45.4%
15,Cc1nc2cc(-n3c(-c4ccc(F)cc4)nc4ccccc4c3=O)ccc2n1Cc1ccccc1,65.2%
16,Cc1ccc(S(=O)(=O)Nc2cccc3[nH]c(C(F)(F)F)nc23)cc1,35.3%
17,Cc1cccc2c1O/C(=C\c1ncc([N+](=O)[O-])n1C)C2=O,-15.7% (active)
18,CC(C)c1ncc(CO)n1Cc1c(Cl)cccc1Cl,106%
19,CCOC(=O)CNC(=O)Nc1ccc(Oc2ccc(NC(=O)NCC(=O)OCC)cc2)cc1,112%
20,O=c1oc2cc(OS(=O)(=O)C3CC3)ccc2c2c1CCCCCC2,100%

row,Structure (SMILES),growth
1,O=C(CCc1ccccc1)N1CCN(C(=O)CCc2ccccc2)CC1,110%
2,COc1ccc(C2C=C(c3ccc(Cl)cc3)N=C3SC=CN32)c(Br)c1 (stereo not given),98.2%
3,OC(CNC1CCCC1)Cn1c2ccccc2c2ccccc21 (stereo not given),103%
4,COc1ccc(-c2cc(/C=C3\C(=O)Nc4cc(Cl)ccc43)[nH]n2)cc1,69.4%
5,CCN(CCCNC(=O)Cc1cc(=O)oc2cc(N(C)C)ccc12)CCNc1ccnc2cc(Cl)ccc12,109%
6,S=c1c2ncccc2c(-c2ccccn2)nn1Cc1ccccn1,111%
7,Cc1cn(C(=O)/C(Cl)=C(/Cl)C(=O)O)c2ccccc12,103%
8,COC(=O)CCCCCCCCC(C)c1ccc(C(C)=O)cc1 (stereo not given),98.4%
9,FC(F)(F)c1ccc(-c2cnc(Br)nc2NC2CCCCCC2)cc1,63.2%
10,CCOC(=O)c1sc(NC(=O)c2cc(OC)c(OC)c(OC)c2)nc1C,108%
11,Cc1nc2ccc(-n3c(-c4ccc(Cl)cc4)nc4ccccc4c3=O)cc2n1Cc1ccccc1,118%
12,Cc1nnc2c3nnc(-c4ccc(Cl)cc4)n3c3ccccc3n12,100%
13,Cc1ccc(-c2cc(C(=O)Nc3ccc(S(=O)(=O)N4CCCCC4)cc3)[nH]n2)c(O)c1,73.8%
14,COc1cc(Cl)cc(-c2nn(-c3cccc(NC(=O)Nc4cccc(C(F)(F)F)c4)c3)cc2-c2ccncc2)c1,34.1%
15,Oc1[nH]c2ccccc2c1/C=c1/cc2c(c(-c3ccc(C(F)(F)F)cc3)n1)=Nc1ccccc1-2,70.5%
16,COc1ccc(-c2nc(-c3nc4ccc(OC)cc4[nH]3)c3ccccn23)cc1,89.7%
17,Nc1ccc(C2=CC(c3ccc(Cl)cc3)N3C=CSC3=N2)cc1 (stereo not given),-66.1% (active)
18,C=CCn1ccc(=O)nc1SC,109%
19,CCCCCCCCCCCC(=O)NCCCN(C)C,91.1%
20,C/C(=N/NC(=O)c1sc(=S)n(C)c1N)c1cc2cc(Cl)ccc2o1,101%
